# Assay outcomes as filed in PubChem BioAssay.
# POLK inh = blocks human DNA polymerase kappa activity. Q9UBT6. Potency, µM (titrated, usually from 107 µM), usual class: inhibitors. purified Pol kappa, fluorescent DNA synthesis assay, 10 min. actives 0.53% (n = 400,000)
#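 50 nM final substrate added after 15 min RT preincubation of 10 nM Pol kappa with compound; fluorescence read at 0 and 10 min.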
# APEX1 inh = inhibitors of human APE1 endonuclease; actives 0.35% (n = 350,000); recombinant APE1, TAMRA/BHQ-2 abasic DNA cleavage fluorescence; Potency, µM (series often up to 65.8 µM), actives largely listed as inhibitors; further: nearly all actives have a fitted effect of over 55% in size
#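 Enzyme (0.75 nM final) and test compound are incubated 15 min at room temperature before adding 50 nM quenched THF abasic-site duplex. Cleavage dequenches TAMRA, followed at 525/598 nm over three reads one minute apart.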
# L3MBTL1 block = inhibitors of human L3MBTL1; AID 485360; AlphaScreen L3MBTL1–H3K9me1 peptide binding; actives 0.66% (n = 230,000); Potency, µM (titrated, usually from 57.1 µM), actives largely listed as inhibitors; Q9Y468; further: nearly all actives have a fitted effect of over 60% in size
#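 L3MBTL1 (50 nM) pre-complexed 30 min with biotinylated H3(1-15)K9me1 peptide (75 nM), then compounds added for 30 min at room temperature; AlphaScreen streptavidin donor/nickel chelate acceptor beads (10 ug/mL final) read after 30 min dark incubation.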
# Pol beta inh = DNA polymerase beta (human) inhibition | P06746 | Pol beta primer extension/strand displacement, fluorescence kinetic | Potency, µM (titrated, usually from 114 µM), usual class: inhibitors | actives 1.3% (n = 340,000) | AID 485314
#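 Kinetic readout of DNA synthesis with strand displacement by Pol beta. Compound and 10 nM enzyme sit 15 min at room temperature; 50 nM substrate starts the reaction, read immediately and at 10 min.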
# Pol eta inh = DNA polymerase eta (human) inhibition; AID 588591; recombinant Pol eta, fluorescent DNA replication assay; Potency, µM (highest dose often 114 µM), most hits filed as inhibitors; actives 1.2% (n = 390,000)
# Target sequence (Q9Y253 whole entry, looked up): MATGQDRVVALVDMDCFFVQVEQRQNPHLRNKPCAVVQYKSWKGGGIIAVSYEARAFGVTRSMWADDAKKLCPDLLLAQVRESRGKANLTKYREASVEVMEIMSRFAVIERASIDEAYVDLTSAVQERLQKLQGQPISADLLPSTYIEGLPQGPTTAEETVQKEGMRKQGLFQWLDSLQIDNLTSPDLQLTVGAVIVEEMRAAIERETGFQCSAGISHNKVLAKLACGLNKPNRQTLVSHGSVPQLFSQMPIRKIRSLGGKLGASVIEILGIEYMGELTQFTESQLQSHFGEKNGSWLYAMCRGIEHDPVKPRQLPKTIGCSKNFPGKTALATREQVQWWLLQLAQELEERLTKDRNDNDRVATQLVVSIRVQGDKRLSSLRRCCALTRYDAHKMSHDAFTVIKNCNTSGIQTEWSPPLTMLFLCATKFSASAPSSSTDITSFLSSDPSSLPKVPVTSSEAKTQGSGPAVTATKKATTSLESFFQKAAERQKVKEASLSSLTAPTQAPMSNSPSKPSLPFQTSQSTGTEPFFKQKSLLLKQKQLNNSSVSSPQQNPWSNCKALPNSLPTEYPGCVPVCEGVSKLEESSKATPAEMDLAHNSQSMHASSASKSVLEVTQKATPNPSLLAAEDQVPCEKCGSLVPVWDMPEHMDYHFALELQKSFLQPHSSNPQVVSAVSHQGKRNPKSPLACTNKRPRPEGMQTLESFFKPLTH
#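 Fluorescent replication assay: 50 nM final substrate added after a 15 min room-temperature compound preincubation with 10 nM enzyme. Signal taken at 0 min and again at 10 min.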
# POLI inh = DNA polymerase iota (human) inhibition; actives 1% (n = 390,000); Q9UNA4; Potency, µM (doses to about 115 µM), most hits filed as inhibitors; AID 588590; Pol iota fluorescent replication assay, 10 min
#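 Fluorescent replication assay read twice, at 0 min and 10 min after adding 50 nM (final) substrate. Enzyme (10 nM) and compounds were first incubated 15 min at room temperature; enzyme-free buffer wells were negative controls.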
# A number is an active result; 0 = inactive; ? = inconclusive; - = no result shown; [ ] = remark or other dose. Sampled rows, rich in hits. Any-hit rate of the full collection: about 2.5%. The call rests on the fitted dose curve; in most records, active means well fitted curve in the direction sought with a large enough effect; inconclusive means small, poorly fitted or top-dose-only effect, or another doubt; inactive means no such curve, though single readings can be large; an effect the other way counts as inactive or inconclusive.
SMILES,POLK inh,APEX1 inh,L3MBTL1 block,Pol beta inh,Pol eta inh,POLI inh
Cc1cccnc1NC(=O)CCc1nnc2ccc(NCc3ccco3)nn12,0,0,-,?,45µM,?
COc1ccc(S(=O)(=O)N2CCOCC2)cc1NC(=O)c1cc2c(s1)CCCC2,0,0,0,0,0,0
CC(C)(C)c1ccc(C(=O)NNc2ncnc3c2cnn3-c2ccc(Cl)cc2)cc1,0,-,-,0,0,0
Cc1[nH]nc2nc(SCC(=O)NC3CCCCC3)n(-c3ccc(Br)cc3)c(=N)c12,0,0,-,0,?,?
Cc1nc2scc(-c3ccc(C(C)(C)C)cc3)c2c(=O)n1N,0,0,0,0,89.1µM,?
CC(=O)Nc1ccc(NC(=O)CSc2nnc(-c3cccnc3)o2)cc1,0,0,0,-,0,50µM
c1ccc(-c2nc3ccccc3c3nc4ccccc4n23)cc1,0,0,0,0,?,0
CCN(CC)c1ccc(N=Nc2nn(C)c(C)c2[N+](=O)[O-])cc1,0,?,?,0,?,0
O=C(CSc1nccc(=O)[nH]1)N1c2ccccc2CCc2ccccc21,0,0,0,0,0,71µM
O=C(NCc1ccccc1)C1=C[C@@H](c2ccc(Br)cc2)C[C@@H](OCCCCO)O1,0,0,0,0,0,0
CCOc1cc(N2CCOCC2)c(OCC)cc1NS(=O)(=O)c1ccc(Cl)s1,0,?,?,0,0,28µM
CCC(CO)NC(=O)C(=O)Nc1c2c(nn1-c1ccc(F)cc1)CSC2 (stereo not drawn),0,-,-,0,0,89µM
O=C(O)C1Cc2ccccc2CN1S(=O)(=O)c1ccc2ccccc2c1 (stereo not drawn),0,?,-,0,5.62µM,?
COc1ccc(C(CNC(=O)c2ccco2)N2CCCC2)cc1 (stereo not drawn),0,0,0,-,0,0
Cc1ccc(-c2csc3ncnc(Sc4nnnn4-c4ccccc4)c23)cc1,0,-,-,-,-,0
O=C(Nc1cccc(N=Cc2cc(Br)cc(Br)c2O)c1)c1ccco1,0,0,0,0,?,89µM
O=C(/C=C/c1ccco1)N1CCC(Cc2ccccc2)CC1,?,0,0,?,?,40µM
CCC(=O)N1CCc2cc(Br)cc(S(=O)(=O)N3CCCC(C(=O)Nc4cccc(Cl)c4C)C3)c21 (stereo not drawn),0,-,-,0,0,0
COc1ccc2cc([C@H](C)CO)ccc2c1,-,0,-,-,-,-
O=[N+]([O-])CC(=Nc1ccc(Cl)cc1)N/N=C\c1oc(O)c2ccccc12,0,0,-,0,40µM,0
CC(NS(=O)(=O)c1cc2c3c(c1)CCC(=O)N3CCC2)c1ccccc1 (stereo not drawn),0,0,0,-,0,0
Cc1cccn2c(=O)c3cc(C#N)c(=NC(=O)c4cccs4)n(CC(C)C)c3nc12,0,0,0,0,0,0
COc1cc(COc2ccc(S(=O)(=O)N3CCOCC3)cc2[N+](=O)[O-])ccc1OC(F)F,0,-,-,-,0,0
Cc1cccc(Nc2nc(N)c([N+](=O)[O-])c(N3CCCC(C)C3)n2)c1 (stereo not drawn),0,0,32µM,0,0,0
Cc1cc(N=Nc2ccc(C)c(N=Nc3cc(C)c(N)cc3N)c2)c(N)cc1N,50µM,0,-,?,0,?
SMILES,POLK inh,APEX1 inh,L3MBTL1 block,Pol beta inh,Pol eta inh,POLI inh
COc1ccc(NC(=O)c2cc3c(s2)CCC3)cc1S(=O)(=O)N1CCOCC1,?,?,-,?,?,35µM
Cc1ccc(-n2nc3c(N4CCC(C(=O)NCc5ccc(C)o5)CC4)nnc(C)c3c2C)cc1,0,0,-,0.398µM,0,?
CCC1(C)NC(=O)N(CC(=O)Nc2sc3c(c2C(=O)OC)CCCCC3)C1=O (stereo not drawn),0,0,0,0,0,0
Cc1nc(NC(=O)c2ccc(Br)o2)ccc1Br,0,0,-,0,0,0
O=C(NCC(O)CO)c1c(I)c(C(=O)NCC(O)CO)c(I)c(N(CCO)C(=O)CO)c1I (stereo not drawn),-,0,-,-,-,-
Cc1ccc(S(=O)(=O)N2CCN(c3nc(-n4cccn4)nc4ccccc34)CC2)cc1,0,-,-,-,-,?
CNC(=O)C1CC(=O)N(c2ccc(OCC(=O)Nc3ccccc3)cc2)C1 (stereo not drawn),0,-,-,-,32µM,0
COc1cc2nc(N3CCCN(C)CC3)nc(Nc3ccncc3)c2cc1OC,0,-,-,-,-,20µM
COCC(=O)N1CCC(Oc2ccc(C(=O)N3CCSCC3)cc2)CC1,0,0,-,0,0,0
Cc1cc(C)c2c(-n3cccc3)c(C(=O)NCc3cccc(F)c3)sc2n1,0,-,-,0,0,0
CCOC(=O)C1(CC2CC2)CCN(Cc2ccc(OC)cc2F)CC1,0,0,0,89µM,0,0
COc1cccc(/C=c2\sc3nc(-c4cccs4)nn3c2=O)c1OC,0,0,0,0,?,0
O=C(O)CSc1cc(C(=O)c2cc(F)ccc2O)cn2c(=O)c3c(-c4ccccc4)csc3nc12,?,0,?,?,22µM,?
CC1=C(C#N)C(=O)N(C2CCS(=O)(=O)C2)C(=O)/C1=C\c1ccco1 (stereo not drawn),-,1.6µM,-,?,-,-
O=C(O)CCCCCNS(=O)(=O)c1ccc2c3c(cccc13)C(=O)N2,?,0,0,15.8µM,?,?
COCCN1Cc2cccc(C(=O)Nc3ccc(C)c(C)c3)c2C1=O,0,0,-,0,0,0
O=C(NC1CC1)c1cc(-c2cccs2)on1,-,0,-,-,-,-
Oc1ccc(-c2nc(-c3ccc(O)c(O)c3)cs2)cc1,?,?,0,40µM,?,?
O=C(Nc1ccc2ccccc2c1)c1nc(S(=O)(=O)Cc2ccccc2F)ncc1Cl,0,-,-,-,-,0
O=c1cc[nH]c2c1ccc1c(=O)cc[nH]c12,?,0,-,0,28.2µM,?
Clc1ccccc1OCCSc1nnc(-c2cccs2)o1,0,-,-,0,0,0
CCCc1nc2sc3ccccc3c(=O)c2c(=O)n1Cc1ccccc1,0,-,-,-,0,0
Cc1ccc(C(=O)O)cc1NC(=O)c1nsc2ccccc12,0,-,-,79µM,-,?
COc1c(O)cc2oc(-c3ccc(O)cc3)cc(=O)c2c1O,?,?,-,?,0,0
O=C(NCC1CCCN1S(=O)(=O)c1ccccc1)c1cccc(Cl)c1 (stereo not drawn),0,0,0,-,0,0
Cc1ccccc1N1CC(C(=O)Nc2nnc(SCC(=O)Nc3nccs3)s2)CC1=O (stereo not drawn),0,0,0,50µM,?,?
NC(=O)C1CCN(c2nc(-c3ccccc3Cl)cs2)CC1,-,0,-,-,-,-
C/C=C/C=C/[C@H]1Cc2cc(O)cc(O)c2O1,-,?,-,50µM,-,-
Cc1ccc(C(=O)CSc2nc(C)cc(=O)[nH]2)cc1,0,0,0,0,0,0
